In publication PMC4552634, “A New Set of Chemical Starting Points with Plasmodium falciparum Transmission-Blocking Potential for Antimalarial Drug Discovery” (PLoS ONE, 2015):
Out of some 13,000 compounds screened, about 3,200 (25%) showed an effect of 50% or more. This is one part of the list.

The molecules below were run on P. falciparum stage V gametocytes. Details: 48 h, 5 µM; inhibitor.
Set-up: BacTiter-Glo ATP luminescence viability of purified stage V gametocytes in 384-well plates, per cent inhibition versus DMSO

Compound	% Inhibition [%]
C(=N\Nc1nccc2sc(-c3ccccc3)cc12)/c1cccnc1 [TCMDC-135190]	-94.18
COC(=O)c1cccc(CNCc2ccc(-c3ccc(-c4nc5cc(C(F)(F)F)ccc5[nH]4)cc3)cc2)c1.O=C(O)C(F)(F)F [TCMDC-132954]	-38.93
Cc1cc(N(C)C)nc(Nc2ccc(NC(=O)c3c(F)cccc3Cl)cc2)n1 [TCMDC-124976]	3.565
CCCc1cn2c3c(cc(C(=O)N[C@@H](Cc4ccccc4)[C@H](O)CNC4CCOCC4)cc13)N(C)S(=O)(=O)CC2 [TCMDC-135772]	9.174
CN1CCCN(Cc2ccc(-c3cccc(NC(=O)c4ccc(F)cc4)c3)cc2)CC1 [TCMDC-132634]	12.81
O=C1C2C3SC(c4c3ccc3ccccc43)C2C(=O)N1c1ccccc1 (stereo not drawn) [TCMDC-123946]	-5.395
Nc1nc(N)c2c(ccc3nn(C4CCCC4)cc32)n1 [TCMDC-137960]	-20
Cc1nn(C)c(C)c1CN(Cc1nc(-c2cccc(Oc3ccccc3)c2)oc1C)C1CC1 [TCMDC-124629]	8.903
Nc1nc(N)c2c(Cl)c(CNc3cccc(C(=O)O)c3)ccc2n1 [TCMDC-138268]	-3.552
COc1cccc2c(NCc3ccccc3)nc(NCCCN3CCCCC3C)nc12 (stereo not drawn) [TCMDC-137782]	79.04
O=C(Nc1ccc(C(F)(F)F)cc1)NC1CCN(c2ccnc3ccccc23)CC1 [TCMDC-133587]	54.56
c1ccc(CCNCc2cccc(-c3ccccc3CNCc3ccc4c(c3)OCO4)c2)nc1 [TCMDC-140068]	70.81
CCNc1cc(C(=O)N[C@@H](Cc2ccccc2)[C@H](O)CNCc2cccc(OC)c2C)cc(N2CCCCS2(=O)=O)c1 [TCMDC-132413]	37.46
CCN(CC)S(=O)(=O)c1ccc(C=CC(=O)Nc2cc(Cl)ccc2N2CCOCC2)cc1 [TCMDC-125117]	28.22
Cc1cc(C(=O)CN2C(=O)NC(C)(c3cccc4ccccc34)C2=O)c(C)n1Cc1ccco1 (stereo not drawn) [TCMDC-125264]	12.34
CCCNCc1ccc(-c2ccc(CN(CCOC)C(=O)Cc3cccnc3)cc2)nc1 [TCMDC-141528]	108.8
COc1ccc(CNCc2cccc(-c3csc(-c4nc5ccccc5[nH]4)c3)c2)cc1 [TCMDC-132734]	-55.02
COc1ccc(Nc2nc(N)c3cc(OC)c(OC)cc3n2)cc1OC.Cl [TCMDC-131881]	-0.9625
CC(C)NCc1ccc(-c2cccc(NC(=O)c3cccc(Cl)c3)c2)cc1 [TCMDC-132642]	18.79
COC(=O)c1cccc(CNCc2ccc(-c3ccc(-c4nc5ccc(F)cc5[nH]4)s3)cc2)c1 [TCMDC-132951]	-33.43
OC1(c2ccc(Br)cc2)CCN(C2CCN(Cc3ccccc3)CC2)CC1 [TCMDC-124137]	40.29
CC(C)c1ccc(CN2CCCCC(NC(=O)c3cc(-c4cccc(F)c4)cs3)C2)cc1 (stereo not drawn) [TCMDC-134463]	-60.78
CC(C)Oc1cc2c(cc1NS(=O)(=O)c1ccc(-c3ccc(Cl)cc3)cc1)CCN(C)CC2 [TCMDC-141459]	21.1
NC(=O)c1ccccc1OCC(=O)Nc1cccc(-c2ccc(-c3nc4ccc(C(F)(F)F)cc4[nH]3)cc2)c1 [TCMDC-132132]	-3.438

Compound	% Inhibition [%]
CC(C)N1CCCN(C(=O)C2CCN(c3ccc(C(=O)N4CCCC4)cn3)CC2)CC1 [TCMDC-135636]	39.57
COc1ccc(-n2ccnc2)cc1CNC1CCN(CC2Cn3c(=O)ccc4ccc(F)c2c43)CC1 (stereo not drawn) [TCMDC-134407]	-10.31
CN1CCN(Cc2ccc(-c3cc4c(Nc5ccc(OCc6cccc(F)c6)c(Cl)c5)ncnc4s3)[nH]2)CC1 [TCMDC-135458]	-90.63
CCCc1ccc(NC(=O)c2ccc(CN3CCCN(Cc4ccc(OC)cc4)CC3)cc2)cc1 [TCMDC-136422]	91.61
CCCCCCCCN1CCCN(C(=O)c2cccc(NC(=O)Nc3ccc4ccccc4c3)c2)CC1 [TCMDC-141690]	-11.26
Cn1nc(-c2ccc(NC(=O)Nc3cc(C(F)(F)F)ccc3F)c(F)c2)c2cnc(NCCCN3CCOCC3)nc21 [TCMDC-141607]	30.03
COc1c(C2CCN(CCCCNC(=O)c3ccc(-c4ccc(NC(=O)C(F)(F)F)cc4)cc3)CC2)ccc2c1CCCC2 [TCMDC-134380]	96.81
COc1ccc2nccc([C@@H](O)CN3CCC(NC(=O)C(=Cc4ccc(C#N)cc4)c4ccc(-c5ccccc5)cc4)CC3)c2c1 [TCMDC-141112]	-10.17
CCNc1cc(C(=O)N[C@@H](Cc2ccccc2)[C@H](O)CNC2(C(C)C)CCC2)cc(N2CCCCS2(=O)=O)c1 [TCMDC-135375]	21.07
CCN(CC)CCCOC(=O)c1ccc2c(c1)-c1ccc(C(=O)OCCCN(CC)CC)c3cccc-2c13 [TCMDC-125491]	109
CC12CCC(CN(CC(O)Cn3c4ccccc4c4cc(I)ccc43)C1)C2(C)C (stereo not drawn) [TCMDC-124075]	-73.11
c1ccc(Oc2ccc(Nc3ccnc(Nc4ccc(OCCN5CCCCC5)cc4)n3)cc2)cc1 [TCMDC-138583]	-73.3
COc1ccc(N2CCN(CCCN3CCN(C(=O)c4ccc(/C=C/c5ccc(Cl)c(Cl)c5)cc4)CC3)CC2)c(OC)c1 [TCMDC-138215]	-35.25
CC1CCCN(S(=O)(=O)c2ccc(NC(=O)c3cc(-c4ccccc4O)n[nH]3)cc2)C1 (stereo not drawn) [TCMDC-125194]	-32.46
CC1(C)N=C(N)N=C(N)N1OCc1cc(Cl)c(CON2C(N)=NC(N)=NC2(C)C)cc1Cl [TCMDC-131624]	88.84
O=C(NCCCN1CCCCC1)c1cccc(Nc2nccc(Nc3ccc(Oc4ccccc4)cc3)n2)c1 [TCMDC-138605]	-29.44
COc1cc(Cc2cnc(N)nc2N)cc(OCCCCCCN2C(=O)c3ccccc3C2=O)c1OC [TCMDC-138043]	3.318
CCN1CCN(c2cc(C)c3cc(NC(=O)c4ccc(N(CC)CC)cc4)ccc3n2)CC1 [TCMDC-125574]	18.21
CCOc1cc(CC)ccc1C1CCN(CCN2CCC(NC(=O)c3ccc(-c4ccc(C#N)cc4)cc3)CC2)CC1 [TCMDC-138829]	12.51
CNC(=O)c1cc(S(=O)(=O)N2CCN(c3ccccn3)CC2)c(C)s1 [TCMDC-124846]	34.83
CCN(CC)/C(=N/C(=N)Nc1ccc(C)cc1)NCCCCCCN/C(=N\C(=N)Nc1ccc(C)cc1)N(CC)CC [TCMDC-131810]	116.5
O=C(NCC1CCN(Cc2ccc3c(c2)OCCO3)C1)c1cc(-c2ccccc2F)cs1.O=C(O)C(F)(F)F (stereo not drawn) [TCMDC-134459]	14.42
NC(=O)c1sc(-n2cnc3ccc(OCC4CCNCC4)cc32)cc1OCc1ccccc1C(F)(F)F [TCMDC-135173]	107
CNC(=O)CSc1nnc(-c2ccc(C)cc2)c(-c2ccc(C)cc2)n1 [TCMDC-123901]	5.321

Compound	% Inhibition [%]
O=C(O)C1Cc2c([nH]c3ccccc23)C(c2ccc(Cl)cc2Cl)N1 (stereo not drawn) [TCMDC-125815]	25.42
CCCc1cccc(OC)c1OCCCON1C(N)=NC(N)=NC1(C)C [TCMDC-131338]	-11.7
O=C(/C=C/c1ccc(C(F)(F)F)cc1)NCCCCCN1CCCN(C(=O)Nc2ccc(Cl)c(Cl)c2)CC1 [TCMDC-136104]	-57.55
c1ccc(CNCc2cccc(-c3ccc(-c4nc5ccccc5[nH]4)cc3)c2)cc1 [TCMDC-132700]	26.72
C=CC(C)C1OC(=O)c2cc(OC)cc(OC)c21 (stereo not drawn) [TCMDC-138676]	102.9
O=C(Nc1ccc(Cl)c(Cl)c1)N1CCC(NCc2cccc([N+](=O)[O-])c2)CC1 [TCMDC-141277]	22.25
CCNc1cc(C(=O)N[C@@H](Cc2ccccc2)[C@H](O)CNC(C)(C)Cc2cccc(Cl)c2)cc(N2CCCCS2(=O)=O)c1 [TCMDC-135309]	13.84
COc1ccc2c(OC)c(CNCCCCCCNCc3ccc4cc(OC)ccc4c3OC)ccc2c1 [TCMDC-137953]	105.9
CCOC(=O)C1CCN(CCCNC(=O)/C(=C/C=C/c2cc3cc(Cl)c(Cl)cc3[nH]2)OC)CC1 [TCMDC-139356]	-1.751
COC(=O)c1cc(/C(C)=N/Nc2nc3ccccc3[nH]2)ccc1O [TCMDC-139075]	-14.17
O=C(/C=C/c1ccc(Cl)c(Cl)c1)NC1CCN(Cc2ccc(O)cc2)CC1 [TCMDC-141741]	16.03
Oc1ccccc1CNCC(O)c1cccc(C(F)(F)F)c1 (stereo not drawn) [TCMDC-140303]	18.18
CCCCCOc1ccc(C(O)C(CCC(CN2CCCCCC2)C(O)c2ccc(OCCCCC)cc2)CN2CCCCCC2)cc1 (stereo not drawn) [TCMDC-124174]	105.7
CC(=O)Nc1nc(C(=O)Nc2cccc(-c3ccc(-c4nc5ccc(F)cc5[nH]4)cc3)c2)cs1 [TCMDC-137126]	7.232
Cc1nc2nc(N)nc(N)c2c(C)c1Cc1ccccc1Cl [TCMDC-137668]	-12.71
CC(C)Nc1nc(NCCc2cnc[nH]2)nc(Nc2ccc(Oc3ccccc3)cc2)n1 [TCMDC-139746]	-7.765
N#Cc1ccc(CN2CCC(Oc3ccc(NC(=O)c4ccco4)cc3Cl)C2)cc1 (stereo not drawn) [TCMDC-133963]	28.15
Nc1nnc(-c2ccc(Cl)c(Br)c2)c(N)n1 [TCMDC-137285]	-16.33
O=S(=O)(Nc1cccc(F)c1CNCc1ccccn1)c1ccc(Cl)c(Cl)c1 [TCMDC-132598]	71.21
CN(C)CCOc1cc(NC(=O)Nc2ccc(-c3ccncc3)c(C(F)(F)F)c2)ccc1Cl [TCMDC-139224]	-31.22
Nc1ccc(-c2ccc(NC(=O)Nc3ccccc3)cc2)cn1 [TCMDC-133409]	8.914
CCc1nc(N)nc(N)c1-c1cccc(Cl)c1 [TCMDC-137371]	-15
COc1ccc(NC(=O)CCNc2ccnc(NCCc3ccc(F)cc3)n2)cc1 [TCMDC-134823]	38.74
NS(=O)(=O)c1cccc(-c2ccc3c(=O)[nH]cnc3c2)c1 [TCMDC-136756]	63.64
